The text below walks through data of PubChem BioAssay (NCI).

What all share (experiment): NCI-60 one-dose screen, 48 h (100 = growth as untreated, 0 = no growth, -100 = all killed)
One assay concerns DU-145 prostate. To be noted: 10 µM unless noted.
The next assay concerns K-562 leukemia. To be noted: 10 µM unless noted.
A further assay relates to MALME-3M melanoma. To be noted: 10 µM unless noted.
In another assay the test system is MDA-MB-231 breast. To be noted: 10 µM unless noted.
For the next assay, the system named is RXF 393 renal. To be noted: 10 µM unless noted.
For a further assay, the system named is SF-268 CNS. To be noted: 10 µM unless noted.
The subject of another assay is SF-295 CNS. To be noted: 10 µM unless noted.
In a further assay the test system is SF-539 CNS. To be noted: 10 µM unless noted.
A further assay has as its system UACC-257 melanoma. To be noted: 10 µM unless noted.
The test system of a further assay is M14 melanoma. To be noted: 10 µM unless noted.
The next assay relates to HCT-15 colon. To be noted: 10 µM unless noted.
Another assay relates to HT29 colon. To be noted: 10 µM unless noted.
For another assay, the system named is SNB-75 CNS. To be noted: 10 µM unless noted.
For a further assay, the system named is SNB-19 CNS. To be noted: 10 µM unless noted.
Another assay deals with U251 CNS. To be noted: 10 µM unless noted.
For the next assay, the system named is PC-3 prostate. To be noted: 10 µM unless noted.
The test system of the next assay is SK-MEL-5 melanoma. To be noted: 10 µM unless noted.
The subject of a further assay is UACC-62 melanoma. To be noted: 10 µM unless noted.
The next assay deals with LOX IMVI melanoma. To be noted: 10 µM.
The next assay has as its system SK-MEL-28 melanoma. To be noted: 10 µM unless noted.

Compounds without any hit were thinned out: in the full panel of roughly 83,000, 20% have a hit.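 Cells were grown in 96-well plates and exposed to the test compound at a single concentration for 48 hours; results are reported as percent growth, with values below 10 considered active.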 Unmarked numbers belong to inactive results. Calls of active or inactive are those of the source.

Turning to `Cc1cc(C)cc(NC(=O)Cn2cc(COn3nnc4ccccc43)nn2)c1`, the growth with DU-145 prostate is 111%; in the assay with K-562 leukemia it was 102%; in the assay on MALME-3M melanoma, 108%; with MDA-MB-231 breast, 106%; in the assay with RXF 393 renal, 122%; in the assay with SF-268 CNS, 116%. The growth is 110% in the assay on SF-295 CNS; 99.6% in the assay on SF-539 CNS; 101% in the assay on UACC-257 melanoma; 106% in the assay with M14 melanoma; 106% in the assay with HCT-15 colon; 104% in the assay on HT29 colon. For the same compound, the growth in the assay with SNB-75 CNS is 96.3%; in the assay with SNB-19 CNS, 96.2%; with U251 CNS, 103%; in the assay with PC-3 prostate it was 97.9%; in the assay with SK-MEL-5 melanoma, 101%; in the assay with UACC-62 melanoma it was 96.9%. Moreover, the growth in the assay on LOX IMVI melanoma and in the assay with SK-MEL-28 melanoma was 100% throughout.
Regarding `CN(C)c1nc(NCCNS(=O)(=O)c2ccc(C(=O)/C=C/c3ccc(C(F)(F)F)cc3)cc2)nc(Nc2ccc(F)cc2)n1`, the growth in the assay with DU-145 prostate is 6.99% (active); with K-562 leukemia, -1.07% (active); in the assay with MALME-3M melanoma, -2.41% (active); in the assay with MDA-MB-231 breast it was -74.2% (active); in the assay on RXF 393 renal, -81.4% (active); in the assay on SF-268 CNS, 21.6%. Further, the growth in the assay on SF-295 CNS is -14.6% (active); with SF-539 CNS it was -97.5% (active); in the assay on UACC-257 melanoma it was 23.7%; in the assay on M14 melanoma, -48.3% (active); with HCT-15 colon it was -92.5% (active); in the assay on HT29 colon, -94% (active). Also, the growth in the assay with SNB-75 CNS is 54.6%; with SNB-19 CNS, 25.2%; in the assay with U251 CNS, -99.2% (active); in the assay on PC-3 prostate, -33.5% (active); in the assay with SK-MEL-5 melanoma, 16.2%; with UACC-62 melanoma it was -5.71% (active). Also, the growth is -100% (active) with LOX IMVI melanoma and -80% (active) in the assay on SK-MEL-28 melanoma.
Consider `CC1(C)CC[C@]2(C(=O)O)CC[C@]3(C)C(=CCC4[C@@]5(C)C[C@@H](O)[C@@H]6OC(c7cccc(Br)c7)OC[C@@]6(C)C5CC[C@]43C)C2C1` (stereo not given in full), for which the growth was 32.5% in the assay with DU-145 prostate; 16% in the assay with K-562 leukemia; 73.9% in the assay on MALME-3M melanoma; 71.2% with MDA-MB-231 breast; 71.3% with RXF 393 renal; 47.5% in the assay on SF-268 CNS. Moreover, the growth was 33% in the assay with SF-295 CNS; 54.6% with SF-539 CNS; 53.1% in the assay on UACC-257 melanoma; 53.2% with M14 melanoma; 20.7% with HCT-15 colon; 21.5% in the assay with HT29 colon. Moreover, the growth in the assay with SNB-75 CNS was 85.1%; in the assay with SNB-19 CNS, 47.1%; with U251 CNS, 22.9%; in the assay on PC-3 prostate, 25.3%; with SK-MEL-5 melanoma it was 41.3%; in the assay with UACC-62 melanoma it was 55.5%. Also, the growth in the assay with LOX IMVI melanoma was 16.5%; in the assay on SK-MEL-28 melanoma, 74.2%.
For the compound `CN(C)c1nc(NCCNS(=O)(=O)c2ccc(C(=O)/C=C/c3ccc(Cl)cc3)cc2)nc(Nc2ccc(F)cc2)n1`, the growth is -23.1% (active) with DU-145 prostate; 1.01% (active) in the assay on K-562 leukemia; -46.6% (active) with MALME-3M melanoma; -61.4% (active) in the assay with MDA-MB-231 breast; -81.3% (active) with RXF 393 renal; 3.35% (active) with SF-268 CNS. Further, the growth in the assay with SF-295 CNS is -26.6% (active); with SF-539 CNS it was -98% (active); with UACC-257 melanoma, -4.45% (active); with M14 melanoma, -65.8% (active); with HCT-15 colon it was -84.4% (active); in the assay with HT29 colon, -97.5% (active). For the same compound, the growth with SNB-75 CNS was 13.9%; with SNB-19 CNS, -5.63% (active); with U251 CNS, -99.8% (active); with PC-3 prostate it was -65.9% (active); in the assay on SK-MEL-5 melanoma it was -64.9% (active); in the assay with UACC-62 melanoma, -56.8% (active). The growth in the assay with LOX IMVI melanoma was -100% (active); in the assay on SK-MEL-28 melanoma it was -85.5% (active).
Turning to `COc1c(F)ccc(C(=O)Nc2ccc3nc(NC(=O)C4CCCN(S(=O)(=O)c5ccc(Br)s5)C4)sc3c2)c1F` (stereo not given), the growth is 88% in the assay with DU-145 prostate; 68.9% with K-562 leukemia; 88.9% with MALME-3M melanoma; 81.6% in the assay on MDA-MB-231 breast; 36.1% in the assay on RXF 393 renal; 64.1% with SF-268 CNS. The growth was 69.3% in the assay with SF-295 CNS; 78% with SF-539 CNS; 88.7% with UACC-257 melanoma; 89.7% in the assay with M14 melanoma; 63% in the assay on HCT-15 colon; 75.5% with HT29 colon. The growth is 66.5% in the assay on SNB-75 CNS; 90.1% in the assay on SNB-19 CNS; 68% with U251 CNS; 56.1% in the assay on PC-3 prostate; 81.5% in the assay on SK-MEL-5 melanoma; 75.6% in the assay with UACC-62 melanoma. In addition, the growth in the assay with LOX IMVI melanoma was 79.3%; in the assay on SK-MEL-28 melanoma, 94.6%.
Regarding `Cc1ccc(C2CC(c3ccc(S(=O)(=O)NCCNc4nc(Nc5ccc(F)cc5)nc(N(C)C)n4)cc3)=Nc3c(N)nc(N)nc3N2)cc1` (stereo not given), the growth in the assay on DU-145 prostate is 76%; in the assay on K-562 leukemia, 8.57% (active); with MALME-3M melanoma, 54.3%; in the assay on MDA-MB-231 breast, 32.5%; in the assay with RXF 393 renal, 27.2%; in the assay on SF-268 CNS, 57.7%. The growth was 48% in the assay on SF-295 CNS; -44% (active) in the assay on SF-539 CNS; 75.4% in the assay with UACC-257 melanoma; 41.5% with M14 melanoma; 29.1% with HCT-15 colon; -14.3% (active) with HT29 colon. Besides, the growth in the assay on SNB-75 CNS is 77.7%; with SNB-19 CNS, 60.4%; in the assay with U251 CNS, 47.3%; in the assay with PC-3 prostate it was 33.5%; in the assay on SK-MEL-5 melanoma it was 29.1%; in the assay on UACC-62 melanoma, 63.7%. Moreover, the growth was 6.81% (active) in the assay with LOX IMVI melanoma and 59.8% in the assay with SK-MEL-28 melanoma.
Regarding `CC(C)C(C(=O)O)n1c(O)c(/C=C2/C=c3cc4c(cc3=NC2=O)OCO4)sc1=S` (stereo not given), the growth in the assay with DU-145 prostate is 115%; in the assay on K-562 leukemia it was 109%; in the assay on MALME-3M melanoma, 98.4%; in the assay with MDA-MB-231 breast, 99.2%; in the assay on RXF 393 renal, 116%; with SF-268 CNS, 111%. Further, the growth is 102% with SF-295 CNS; 104% in the assay with SF-539 CNS; 107% in the assay with UACC-257 melanoma; 103% with M14 melanoma; 101% in the assay with HCT-15 colon; 119% in the assay with HT29 colon. Moreover, the growth in the assay with SNB-75 CNS is 101%; in the assay with SNB-19 CNS it was 94.4%; in the assay with U251 CNS, 106%; in the assay on PC-3 prostate, 106%; in the assay with SK-MEL-5 melanoma it was 103%; in the assay on UACC-62 melanoma it was 89.2%. In addition, the growth with LOX IMVI melanoma was 94%; with SK-MEL-28 melanoma, 110%.
